Source: PubChem BioAssay
The entries come from a sample that favours hits as a whole.
Pf Dd2 inh = Plasmodium falciparum Dd2 growth inhibition. P. falciparum Dd2 growth, SYBR Green, 72 h. Potency, µM (titrated, usually from 28.9 µM), usual class: inhibitors. hit rate 4.3% among 120,000; active = well fitted inhibition curve with a large enough effect; note: nearly all actives have a fitted effect of over 65% in size
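Readout: SYBR Green fluorescence, 485 nm excitation, 535 nm emission, after ~16 h lysis at 37C. Before that, Dd2-infected red cells (2.5% hematocrit) grew 72 h with compound, 29 uM top final concentration.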
A number is an active result; - = inactive; [ ] = dose if it differs, or a comment.

SMILES	Pf Dd2 inh
Cc1ccc(CN2CCC3(CCNCC3)C2)c(Cl)c1Cl	12.6µM
COC(=O)CNC(=O)c1nc(-c2ccc(Cl)cc2Cl)c2ccccn12	-
COc1cccc(-c2noc(Nc3ccc4c(c3)OCO4)n2)c1	-
COc1ccc(CCNC(=O)c2ccc(Cn3c(=O)c4ccccc4n(Cc4ccc(C)cc4)c3=O)cc2)cc1OC	-
Cc1nnc(N2CCC(C(=O)NCCc3ccccc3Cl)CC2)c2nn(-c3ccccc3)c(C)c12	11µM
O=C1OCCN1C1CCN([S+](=O)([O-])c2cccc(C(F)(F)F)c2)CC1	-
C#CCNC(=O)C[C@@H]1C[C@@H](C(C)C)[C@H](CNS(=O)(=O)c2cccc(C#N)c2)C=C1C	11µM
O=C(c1nc(-c2ccc(Cl)nc2)c2cnccn12)N1CCOCC1	-
O=C(NCc1ccnc2[nH]ccc12)C1CCCC1	-
CC(C)(C)CC(=O)Nc1ccc([C@@H](O)[C@H]2COCC(=O)N2Cc2ccc(F)cc2)cc1	-
COCC1CCN(C(=O)COc2ccc(NC(=O)C3CC3)cn2)CC1	-
NC(=O)C1CCN([C@H]2[C@@H]3OC[C@@H](O3)[C@@H](NCc3ccc(F)cc3)[C@@H]2O)CC1	-
Cc1cccc(C)c1Nc1c(-c2ccc(N3CCOCC3)cc2)nc2ncccn12	-
Cn1c([C@H]2CCN(Cc3cccc(C#N)c3)C2)nc2ccccc21	10µM
CC(=O)N1CCN(Cc2nc3c(n2Cc2ccccc2)C(=O)N(Cc2ccccc2C#N)CCN3)CC1	-
O=C1Nc2ccccc2CC12CCN(Cc1cccnc1)CC2	-
COc1cccc(CNC(=O)[C@@H]2C[C@@H](O)CN2C2CCN(C(=O)C3CCCC3)CC2)c1	-
O[C@@H]1C[C@@H](c2nc(-c3ccc(OC(F)(F)F)cc3)no2)N(Cc2ncc[nH]2)C1	-
CNC(=O)[C@@H]1CN(C(=O)c2c[nH]c3ccccc23)C[C@H]1C1CCN(C)CC1	-
Cc1noc(-c2ccco2)c1C(=O)NCCC(c1ccccc1)c1ccccc1	-
CC(=O)NC1(C)CN(c2cccc(C(F)(F)F)c2)C1	-
O=C(NCCc1noc(-c2ccncc2)n1)c1ccccc1F	-
CN1CCCC2(CCN(S(=O)(=O)c3ccc(F)c(F)c3F)C2)C1=O (centres undefined)	-
CC(=O)NCCc1ncc(C)n1C1CCCC1	-
COc1cc(C2c3c(-c4ccc(C)cc4)n[nH]c3C(=O)N2c2ccc(F)cc2)ccc1O (centres undefined)	-
SMILES	Pf Dd2 inh
Cc1ccc(CC(=O)NCc2nnc3cc(-c4nc(C(C)C)no4)ccn23)cc1	-
Cc1cc2cc(C(=O)N3CCC4(CC3)C(=O)N(C)c3ccccc34)ccc2o1	-
Cc1ccc(C(=O)NCCSc2c[nH]c3ccccc23)cc1C	-
Cc1ccc(NC(=O)N2CCC(CCNC(=O)C3CC3)CC2)cc1	-
CC(C)(C)c1nnc2n1C(C(=O)NCc1ccc(F)cc1)CC2 (centres undefined)	-
CN1C(=O)c2ccccc2Sc2ccc(NC(=O)COc3ccc(F)cc3)cc21	-
CSCC(=O)N1CCCC(CCc2cccc(F)c2)C1 (centres undefined)	-
CC(C)(C)OC(=O)N1CCC(c2c(C(=O)N3CCN(c4ccccc4F)CC3)cnn2-c2ccccc2Cl)CC1	13µM
CCN(CC)Cc1nc(C2(O)CCN(CCC(C)C)CC2)cs1	15.8µM
O=C(OCc1ccccc1)N1CCOCC12CCN(Cc1ncccn1)CC2	-
CCCCN(CCCC)CCCNC(=O)Cn1cc2c(n1)-c1c(oc(C(=O)N3CCCC3)c1C)CC2	11µM
Cc1cccc2sc(N(Cc3cccnc3)C(=O)CCc3ccccc3)nc12	4µM
COc1cccc(CN2CCc3c(cc(C(=O)N(C)C)n3C)C2)c1	-
Cc1ccccc1Cn1c2ccccc2c2cnn(CC(=O)NCCc3ccc(Cl)cc3)c(=O)c21	-
COc1ccc2nc(C[C@@H]3C[C@@H](C(C)C)[C@H](CNC(=O)[C@@H]4CCCC[C@@H]4C(=O)O)C=C3C)[nH]c2c1	-
Cc1ccc(C(=O)NC[C@H]2O[C@@H](CC(=O)N3CCOCC3)[C@H](O)[C@@H]2O)cc1	-
COCCCNc1nc2c(S(=O)(=O)c3ccc(C)cc3)nnn2c2ccccc12	-
CCOC(=O)C1CCCN(C(=O)CC(c2ccc3c(c2)OCO3)c2cn(CC)c3ccccc23)C1 (centres undefined)	7.1µM
O=C(Cn1nc2c(cc1=O)CCCC2)NC1CCN(Cc2ccccc2)CC1	-
CC(C)n1cnnc1CN(C)Cc1cn(-c2ccccc2)nn1	-
CCN(CCn1cccn1)C(=O)c1csc2nc(-c3cccc(F)c3)cn12	-
COc1ccc(-c2cccc(COc3cnc4c(ccn4CC(=O)O)c3)c2)c(C)c1	-
COc1cccc(N2CC(C(=O)N3CCC(C(=O)N4CCOCC4)C3)NC2=O)c1 (centres undefined)	-
COc1ccc(-c2ccccc2NC(=O)C2CCCN2S(C)(=O)=O)cc1 (centres undefined)	-
Cc1ccc(Nc2c(-c3ccsc3)nc3cccc(C)n23)cc1	-
SMILES	Pf Dd2 inh
NC(=O)[C@@H](Cc1c[nH]c2ccccc12)NC(=O)[C@@H]1CN(C(=O)Nc2ccccc2)CCN1C(=O)C1CCCCC1	-
O=C1NCCC[C@@H]1NC(=O)[C@H]1CN(C(=O)NC2CCCCC2)CCN1C(=O)c1cncnc1	-
COc1ccc(S(=O)(=O)N2CC[C@H](NC(=O)c3ccncc3)C[C@H]2C(=O)N[C@@H](CC2CCCCC2)C(N)=O)cc1	-
CC(=O)N1C2CCC1CN(C(C)C)C2	-
CCN(C(=O)C1CCN(S(=O)(=O)c2ccc3c(c2)CCCN3C(C)=O)CC1)c1cccc(C)c1	13µM
CCCN1CCCn2nc(CNC(=O)c3ccc(OC)nc3OC)cc2C1	-
CC(C)c1ccc(C(=O)N[C@H](C2CCNCC2)C2CC(O)C2)c(=O)n1C (some centres undefined)	-
O=C1CC(c2ccccc2)N(C(=O)C2CC2)CCCN(C(=O)c2c[nH]c3ccccc23)CCN1 (centres undefined)	-
COc1cccc(CNC(=O)Cn2cc3c(n2)-c2c(oc(C(=O)N4CCCC4)c2C)CC3)c1	-
O=C(CCCc1ccccc1)Nc1ccc(OC2CCNCC2)nc1	-
COc1ccc(OC2CN(Cc3ccsc3)C2)cc1	-
CN(C)Cc1ccc(-c2ccc(CO)cc2CO)cc1	-
Cc1csc(NC(=O)c2nc(C(O)c3ccccc3)oc2C)n1 (centres undefined)	-
CC(=O)N1CC2(Cc3ccccc31)CN([S+](=O)([O-])c1cccc(C(F)(F)F)c1)C2	-
COC(=O)c1ccc(Cn2c(SCC(=O)NCc3ccccc3)nc3ccccc32)cc1	-
COc1ccc(-c2ccnc(N[C@H]3CO[C@H]4[C@@H]3OC[C@H]4OCC(N)=O)n2)cc1	-
COc1ccc(CC(=O)NCC(c2cccs2)S(=O)(=O)c2ccc(F)c(C)c2)cc1 (centres undefined)	-
O=C1NC(C(=O)NCCCc2ccccc2)Cn2cccc21 (centres undefined)	-
COc1nccc(N2CCC(CC(=O)NCCCN3CCC(C)CC3)CC2)n1	-
COc1ccc(-n2nc(C(=O)N3CCN(c4cccc(C)c4)C(C)C3)c3c4ccccc4n(C)c3c2=O)cc1 (centres undefined)	11.2µM
CS(=O)(=O)N(C1CC1)C1CCOC2(CCN(C(=O)NCc3ccccc3)CC2)C1 (centres undefined)	-
